{
  "source": "PubChem BioAssay AID686978",
  "about": "(National Center for Advancing Translational Sciences (NCATS), 2013)",
  "note": "Screen size: about 420,000 compounds; about 64,000 (15%) were called active. About 27% were inconclusive and are not listed. The list is a sample of the results. A number with no mark means an inactive call. Calls follow the shape of the dose curve; as a rule, active = well fitted inhibition curve with a large enough effect; inconclusive = small, poorly fitted or top-dose-only effect; inactive = flat fitted curve, though single readings scatter. % is scaled to controls: 0 for no effect and ±100 for the full control effect; potency is read from the fitted curve at half-maximal effect.",
  "data": [
    {"experiment": "qHTS for Inhibitors of human tyrosyl-DNA phosphodiesterase 1 (TDP1): qHTS in cells in absence of CPT; also: nearly all actives have a fitted effect of over 55% in size", "conditions": "DT40 Tdp1-/- hTDP1 cells, no CPT, ATP luminescence, 48 h; activity change, negative = growth inhibition: at 46.2 µM (top of the series)", "how_it_was_run": "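Luminescent ATP content (CellTiter-Glo) served as the growth readout. Knockout chicken DT40 cells expressing human TDP1 were exposed to compounds without camptothecin for a minimum 48 hr at 37 °C.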", "units": {"activity change, negative = growth inhibition": "%"}, "values": [
      {"molecule": "COc1ccc(SCc2noc(C(=O)NCC3CCCO3)c2C(=O)O)cc1", "note": "(configuration not stated)", "activity change, negative = growth inhibition": 0.709},
      {"molecule": "O=C(Cc1ccccc1)NC(=S)Nc1ccc(N2CCCCC2)cc1", "Potency": "23.1 µM (active)"},
      {"molecule": "CC(C)c1ccc(C2C(C#N)=C(N)Oc3c2oc(CO)cc3=O)cc1", "note": "(configuration not stated)", "activity change, negative = growth inhibition": -11.5},
      {"molecule": "CCCCc1cc2c(s1)CCCC/C2=N/O", "activity change, negative = growth inhibition": -9.17},
      {"molecule": "CN(CCc1cnn(C)c1)Cc1cn(C)nc1-c1ccccc1F", "activity change, negative = growth inhibition": -2.86},
      {"molecule": "Cc1cc(C)cc(NC(=O)C2CCCN(S(=O)(=O)c3ccc4[nH]c(=O)ccc4c3)C2)c1", "note": "(configuration not stated)", "activity change, negative = growth inhibition": -5.14},
      {"molecule": "CCOC(=O)[C@]12CCCC=C1N(Cc1cccc3ccccc13)C(=O)[C@H](CC(=O)NCC13CC4CC(CC(C4)C1)C3)C2", "Potency": "23.1 µM (active)"},
      {"molecule": "CCc1ccccc1NC(=O)CSc1nnc(CCNC(=O)OC(C)(C)C)o1", "activity change, negative = growth inhibition": -14.5},
      {"molecule": "CC1(C)OC(=O)C2=C(CC(c3ccccc3)OC2CCc2ccccc2)O1", "note": "(configuration not stated)", "Potency": "23.1 µM (active)"},
      {"molecule": "C=CCNC(=S)NNC(=O)COc1c(Cl)cc(Cl)cc1Cl", "activity change, negative = growth inhibition": -26.5},
      {"molecule": "COc1ccc(S(=O)(=O)N2CCN(CC(=O)N3c4ccccc4CC3C)CC2)cc1OC", "note": "(configuration not stated)", "activity change, negative = growth inhibition": -5.83},
      {"molecule": "Nc1ccccc1-c1nc2ccncc2[nH]1", "activity change, negative = growth inhibition": 5.85},
      {"molecule": "O=C(C1CCC1)N1CCN(S(=O)(=O)c2ccc([N+](=O)[O-])cc2)CC1", "activity change, negative = growth inhibition": 3.7},
      {"molecule": "CCOC(=O)c1oc2ccc(S(=O)(=O)n3nc(-c4ccccc4OC)cc3N)cc2c1C", "Potency": "5.17 µM (active)"},
      {"molecule": "Nc1nc(O)c(CC(=O)O)s1", "activity change, negative = growth inhibition": -6.12},
      {"molecule": "CCc1nc2c(OCc3ccc(C(F)(F)F)cc3)cccn2c1N(C)C(=O)CC(C)C", "Potency": "20.6 µM (active)"},
      {"molecule": "Cc1ccc(C(=O)O)cc1S(=O)(=O)NCC1CCCO1", "note": "(configuration not stated)", "activity change, negative = growth inhibition": -3.24},
      {"molecule": "COc1ccccc1CNS(=O)(=O)CC12CCC(CC1=O)C2(C)C", "note": "(configuration not stated)", "activity change, negative = growth inhibition": 3.54},
      {"molecule": "CCc1c(-c2ccccc2)nc(N)c(C#N)c1-c1cccs1", "activity change, negative = growth inhibition": -7.76},
      {"molecule": "O=[N+]([O-])c1cc(Br)c(O)c(/C=N/Nc2nc3ccccc3s2)c1", "Potency": "18.4 µM (active)"},
      {"molecule": "COCCNc1ncnc2ccc(-c3ccccc3CN(C)C)cc12", "activity change, negative = growth inhibition": -13.2},
      {"molecule": "CC(C)NS(=O)(=O)c1ccc(CCC(=O)N2CCOCC2)cc1", "activity change, negative = growth inhibition": 4.33},
      {"molecule": "CC(Sc1nncs1)C(=O)NCc1ccc2c(c1)OCO2", "note": "(configuration not stated)", "activity change, negative = growth inhibition": -15.6},
      {"molecule": "Cc1ccc(NC(=O)CSc2nnc(CNC(=O)c3ccccc3F)o2)cc1", "activity change, negative = growth inhibition": -1.98},
      {"molecule": "O=C(CNC(=O)Cc1ccccc1)NCC(=O)OCC(=O)c1ccccc1Cl", "activity change, negative = growth inhibition": -18.5},
      {"molecule": "CCCCc1nn2c(=O)cc(COC(=O)c3ccc(NC(=O)c4ccccc4C)cc3)nc2s1", "Potency": "14.6 µM (active)"},
      {"molecule": "CCCN(C(=O)Cn1cc(S(=O)(=O)N2CCN(c3ccccc3F)CC2)c2ccccc2c1=O)c1cccc(C)c1", "Potency": "18.4 µM (active)"},
      {"molecule": "Cc1ccc(NC(=O)CS(=O)CC(=O)N(c2ccccc2)C(C)C(=O)NC2CCCC2)cc1", "note": "(configuration not stated)", "activity change, negative = growth inhibition": -18.9},
      {"molecule": "COc1ccc(-c2nonc2NC(=O)c2oc3ccc(F)cc3c2C)cc1OC", "activity change, negative = growth inhibition": -19.1},
      {"molecule": "O=C(CN1C(=O)NC2(CCCCCCC2)C1=O)NCc1ccc(F)cc1", "activity change, negative = growth inhibition": -0.899},
      {"molecule": "CC1C(=O)Nc2ccccc2N1C(=O)c1ccc(F)cc1F", "note": "(configuration not stated)", "activity change, negative = growth inhibition": -0.847},
      {"molecule": "O=C1c2cccc3cccc(c23)N1CN1CCN(c2ccccn2)CC1", "activity change, negative = growth inhibition": 4.31},
      {"molecule": "Cc1cccc(OCC(=O)NCC(=O)N/N=C/c2ccc(N(C)C)cc2)c1", "activity change, negative = growth inhibition": -14.1},
      {"molecule": "CCCCCNC(=O)C1C(=O)Nc2ccccc2C(=O)N1C(C)(C)C", "note": "(configuration not stated)", "activity change, negative = growth inhibition": -8.99},
      {"molecule": "COc1ccccc1N1CCN(C(=O)c2ccc(Cl)c(S(=O)(=O)N3CCCC3)c2)CC1", "Potency": "18.4 µM (active)"},
      {"molecule": "COc1cc(Cl)cc(C2NC(=O)NC(C)=C2C(=O)NCc2ccccc2)c1O", "note": "(configuration not stated)", "activity change, negative = growth inhibition": -1.85},
      {"molecule": "CCc1cc2c(cc3c(=O)n(CC(=O)NCCc4ccc(OC)c(OC)c4)ncn32)s1", "activity change, negative = growth inhibition": -0.928},
      {"molecule": "CCOc1ccc(CNC(=O)Cn2cc3c(n2)-c2c(oc(C(=O)N4CCCC4)c2C)CC3)cc1", "Potency": "20.6 µM (active)"},
      {"molecule": "O=C1CCC(=O)N(c2ccccc2)N1", "activity change, negative = growth inhibition": -6.87},
      {"molecule": "CNc1ncnc2ccc(-c3cccc(NS(C)(=O)=O)c3)cc12", "Potency": "18.4 µM (active)"},
      {"molecule": "COC(=O)c1[nH]c2ccccc2c1NS(=O)(=O)c1ccc(OC)cc1OC", "activity change, negative = growth inhibition": 1.01},
      {"molecule": "Cc1ccc(OCC(=O)Nc2ccc(Cl)c(-c3nc4ccccc4[nH]3)c2)cc1C", "activity change, negative = growth inhibition": -98.6},
      {"molecule": "CCc1ccc(NC(=O)CN2C(=O)CSC2=O)cc1", "activity change, negative = growth inhibition": -14.3},
      {"molecule": "Cc1ccc(C)c(S(=O)(=O)N2CC(=O)Nc3ccccc32)c1", "activity change, negative = growth inhibition": -8.66},
      {"molecule": "Cc1cccn2c(CNCC(C)Oc3cccnc3)c(C(=O)N3CCOCC3)nc12", "note": "(configuration not stated)", "activity change, negative = growth inhibition": 30},
      {"molecule": "CC(=O)NC1(c2ccc(F)cc2)CCN(C(=O)c2c(F)cccc2F)CC1", "activity change, negative = growth inhibition": -1.26},
      {"molecule": "O=C1c2cccnc2C(Nc2ccc(S(=O)(=O)N3CCCCCC3)cc2)N1Cc1ccccc1", "note": "(configuration not stated)", "activity change, negative = growth inhibition": -25.2},
      {"molecule": "CN(C)CCCNC(=S)NCc1ccc(Cl)cc1", "activity change, negative = growth inhibition": 0.949},
      {"molecule": "Cc1ccc(-c2noc(CSc3nnnn3-c3ccccc3)n2)cc1", "activity change, negative = growth inhibition": -4.41},
      {"molecule": "CCc1nnc(NC(=O)CSc2nc(SC)ns2)s1", "activity change, negative = growth inhibition": -24.6},
      {"molecule": "COc1ccc(OC)c(CNC(=O)C2CCCN(c3nc4ccccc4o3)C2)c1", "note": "(configuration not stated)", "activity change, negative = growth inhibition": -18.9},
      {"molecule": "COc1ccc(CNC(=O)COC(=O)C2=Cc3ccccc3OC2)cc1", "activity change, negative = growth inhibition": -21.4}
    ]}
  ]
}
